# Compound activity (PubChem BioAssay)
# Shown are actives, neighbours in structure and some others; about 22% of the full set was active somewhere.
# LmPK inhibitor: LmPK (Leishmania mexicana) enzyme inhibition | 0.37% of 290,000 active | Q27686 | purified LmPK, Kinase-Glo ATP luminescence, 1 h | Potency, µM (titrated, usually from 57.5 µM), inactives show at the top dose activity change, negative = inhibition, usual class: inhibitors | AID 1721; further: potency means the concentration at half of the fitted maximal effect; on the % scale 0 is the no-effect control and ±100 the full control effect
# Target sequence (Q27686 whole entry, looked up): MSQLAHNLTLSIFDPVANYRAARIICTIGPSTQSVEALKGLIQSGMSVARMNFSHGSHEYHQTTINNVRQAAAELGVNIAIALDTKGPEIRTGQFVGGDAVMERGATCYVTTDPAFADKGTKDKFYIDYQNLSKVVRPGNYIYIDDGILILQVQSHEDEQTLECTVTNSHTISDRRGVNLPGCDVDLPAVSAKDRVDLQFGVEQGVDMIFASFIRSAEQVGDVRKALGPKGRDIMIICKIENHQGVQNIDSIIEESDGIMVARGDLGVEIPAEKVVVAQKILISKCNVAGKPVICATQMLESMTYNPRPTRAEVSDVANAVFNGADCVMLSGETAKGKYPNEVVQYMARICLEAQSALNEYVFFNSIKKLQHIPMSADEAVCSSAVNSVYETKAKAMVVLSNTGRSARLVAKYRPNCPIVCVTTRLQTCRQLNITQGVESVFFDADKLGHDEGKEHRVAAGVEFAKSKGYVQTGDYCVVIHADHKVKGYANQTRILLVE
#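 ATP generated from ADP (0.1 mM) and PEP (0.5 mM) by 0.1 nM LmPK over 1 h at room temperature (pH 7.2 imidazole buffer) was detected by coupled luciferase luminescence. Values were normalized to uninhibited and no-enzyme wells.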
# Cycloheximide cs: counter-screen hit for Shiga toxin inhibitors, cycloheximide; 12% of 300,000 active; cell reporter, cycloheximide protein synthesis inhibition counterscreen; max response, %; in the data active means max response mostly above about 13%, no sharp cut-off; inactive means mostly below about 14%; further: read at 38.3 µM for the half of the compounds with a filed dose; 0% is about no effect
# Pf growth 48h: P. falciparum growth inhibition at 48 hours (one generation); P. falciparum luciferase growth in erythrocytes, 48 h; Potency, µM (doses to about 28.7 µM), inactives show at the top dose activity change, negative = inhibition, hits mostly inhibitors; 5.9% of 310,000 active; further: potency means the concentration at half of the fitted maximal effect; on the % scale 0 is the no-effect control and ±100 the full control effect
#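 Luciferase-expressing P. falciparum in infected erythrocytes (2% hematocrit, 0.1% parasitemia final) in RPMI 1640/0.5% Albumax were exposed to compound for 48 hours at 37 C, 5% CO2; growth read as luminescence.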
# Pf growth 96h: P. falciparum growth inhibition at 96 hours. P. falciparum luciferase reporter growth, 96 h. Potency, µM (highest dose often 28.7 µM), for the others: at the top dose activity change, negative = inhibition, hits mostly inhibitors. 6.9% of 320,000 active. AID 504834; further: potency means the concentration at half of the fitted maximal effect; on the % scale 0 is the no-effect control and ±100 the full control effect
#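 P. falciparum expressing integrated firefly luciferase grown in erythrocytes (2% hematocrit, 0.05% parasitemia final) with compounds for 96 hours at 37 C, 5% CO2. Growth inhibition read as loss of luminescence after adding luciferase detection reagent.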
# Shiga toxin inh: blocks Shiga toxin action in Vero cells | Vero cells, Shiga toxin protein synthesis inhibition reporter | inhibition, % at 38.7 µM | 9.2% of 290,000 active | AID 2315; in the data active means inhibition mostly above about 28%, no sharp cut-off; inactive means mostly below about 43%; further: 0% is about no effect
# * = called active by the depositor; i = inactive; ? = inconclusive; nt = no result shown; + = active, no number; [ ] = another dose, or the depositor's remark. Unless noted, the call rests on the fitted dose curve; in most records, active means well fitted inhibition curve with a large enough effect; inconclusive means small, poorly fitted or top-dose-only effect, or another doubt; inactive means no such curve, though single readings can be large or run the other way.
SMILES,LmPK inhibitor,Cycloheximide cs,Pf growth 48h,Pf growth 96h,Shiga toxin inh
O=C(CSc1nc2ccccc2n1CC(=O)N1CCCC1)Nc1nccs1,0.0%,-2.4,-2.2%,2.62µM*,16.6
CC1(C)CC(=O)c2ccc(OCc3ccc([N+](=O)[O-])cc3)cc2O1,2.9%,40.4*,227.7%,252.0%,84.5*
CCOc1ccc(C(=O)Nc2ccccc2OC(F)F)cc1,1.0%,9.8,11.8%,?,64.9*
Cc1ccc(C(=O)Nc2ccc(Nc3ccccc3)cc2)c(Cl)c1,-3.9%,-5.7,44.4%,?,nt
CCOC(=O)c1ccc(N2C(=O)c3n[nH]c(C)c3C2c2ccco2)cc1 (configuration not stated),0.3%,5.9,-18.0%,27.0%[5.75 µM],-6.4
C=CCc1cccc(CNc2nc3ccccc3n2CCN2CCOCC2)c1O,4.2%,-2.0,3.7µM*,nt,-25.4
CC(C)CN1CCN(Cc2cccn2-c2ccccn2)CC1CCO (configuration not stated),-12.0%,0.6,55.3%,8.28µM*,17.6
O=C1OC2(CCCCC2)CC2=C1C1O[C@](c3ccsc3)(Cc3c1ccc1ccccc31)O2,-8.3%[11.5 µM],11.8,30.6%[5.75 µM],?,i
O=C(c1ccccc1)[C@H]1[C@H](c2ccccc2)[C@@]2(N=C(c3ccccc3)OC2=O)C2c3ccccc3C=NN21 (some centres not stated),-2.4%,35.0*,-27.7%,?,55.1*
O=C(Nc1ncc(S(=O)(=O)c2ccc([N+](=O)[O-])cc2)s1)c1ccccc1F,-4.5%,8.0,0.5%,9.7%,3.9
CN(C)c1ccc(/C=C/C(=O)c2ccc3c(c2)OCCO3)cc1[N+](=O)[O-],-17.2%,42.7*,0.0%,46.5%,+
Cc1ccc(NC2=C/C(=N/S(=O)(=O)c3cccs3)c3ccccc3C2=O)cc1C,-19.7%,31.4*,0.657µM*,10.7%,50.2*
S=C(NCCc1ccccc1)NN=C1CCCCCC1,2.4%,54.3*,1.2%,?,78.0*
COc1cccc(-c2cc(C(=O)NC3CCCCC3)no2)c1,-4.9%,19.7,89.1%,64.6%,80.6*
Cc1[nH]c(=O)[nH]c(=O)c1NS(=O)(=O)c1ccc2c(c1)CCCC2,-3.4%,-0.8,-12.7%,nt,12.1
CC(=O)c1cccc(N(CC(=O)NC2CCCCC2)C(=O)Cn2nnc(-c3ccccc3)n2)c1,-3.6%,-4.3,-29.1%,35.4%,-4.8
CCCNC(=O)c1ccc(N2CCC3(CC2)CC(c2cccc(Br)c2)=NO3)c([N+](=O)[O-])c1,0.2%,1.6,?,6.57µM*,-3.5
CCCNC(=O)c1ccc(N2CCC3(CC2)CC(c2cccc(Br)c2)=NO3)c(NC(=O)c2ccccc2)c1,nt,nt,9.28µM*,11.7µM*,nt
Cc1sc2nc(C(C)C)nc(SCC(=O)N3CCOCC3)c2c1C,-1.2%,-3.8,-1.7%,5.5%,16.2
Cc1ccc(S(=O)(=O)Cc2ccc(C(=O)NCc3cccs3)o2)cc1,-2.9%,3.0,nt,3.7µM*,2.3
O=C(NCc1nc2ccccc2[nH]1)C1=C[C@H](C2CCCCC2)C[C@H](OCc2ccc(CO)cc2)O1,3.3%,4.6,?,?,-5.8
Brc1ccc(Cn2c(-c3ccc(Br)o3)nc3ccccc32)o1,-4.9%,18.3*,?,?,21.9
C=C(C)COc1ccc(-c2[nH]ncc2-c2ccc(OC)cc2)c(O)c1,3.3%,0.6,?,?,-14.7
COc1ccc2nc(N3CCCC(C(=O)NCCCN4CCN(C)CC4)C3)sc2c1 (configuration not stated),-2.9%,16.2,7.7%,nt,-2.1
Cc1noc(C)c1C(=O)NC(C)c1ccc(Cl)cc1Cl (configuration not stated),-1.4%,-2.4,?,-6.3%,-5.7
COc1cccc(C(=O)NCC2CCN(c3ccc(S(=O)(=O)N4CCOCC4)cc3)CC2)c1,10.4%,-0.3,11.7µM*,5.22µM*,-23.2
CCCc1nc2ccccc2c(=O)n1/N=C/c1ccccc1O,3.8%,47.0*,11.7µM*,nt,59.0
Cc1c(-c2ccc(Br)cc2)nc2ccccn12,?,29.2*,209.4%,164.1%,49.3*
